Measurements reported in PubChem BioAssay (NCATS).
“And” between values parts separate entries of the source, which are not always exact repeats. Equal entries are not always repeated. Results filed as inconclusive are left out. Unmarked numbers belong to inactive results. The source made the active and inactive calls. Unless noted, the call rests on the fitted dose curve; in most records, active means well fitted curve in the direction sought with a large enough effect; inconclusive means small, poorly fitted or top-dose-only effect, or another doubt; inactive means no such curve, though single readings can be large; an effect the other way counts as inactive or inconclusive.

Columns and labels:
[1] = qHTS to identify inhibitors of the type 1 interferon - major histocompatibility complex class I in skeletal muscle: primary screen against the NCATS Mechanism Interrogation Plate v5.0 (MIPE) Libary (AID 1347411); further: nearly all actives have a fitted effect of over 65% in size; further: potency means the concentration at half of the fitted maximal effect;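 on activity change, negative = inhibition: plate controls were vehicle for no effect and reference inhibitor for full effect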
Procedure, shortened: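 Seed engineered human myoblasts (HLA-B HiBit) in medium without dexamethasone containing 4 ng/ml IFN-beta; after 1 hr add compound titrations (top 46 uM final). Incubate 24 hrs at 37 C, lyse 10 min with HiBiT reagent, read luminescence.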

[2] = target: Calcium and integrin-binding protein 1 (Homo sapiens) (UniProt Q99828); experiment: Primary qHTS for Identification of Calcium Integrin Binding Protein 1 (CIB1) Competitor (AID 1508620);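 further: GST tagged CIB1 binding a fluorescein labelled alphaIIb integrin peptide tracer; top concentration of the series differs between compounds; on the % scale 0 is the no-effect control and ±100 the full control effect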
Procedure, shortened: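 Fluorescence polarization competition: CIB1-GST (1 uM final) preincubated with compound 15 min at room temperature, then FITC-labeled alphaIIb peptide (100 nM final) added for another 15 min. Polarization read at Ex 480/Em 540.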

[3] = Primary qHTS for small molecule stabilizers of the endoplasmic reticulum resident proteome: Secreted ER Calcium Modulated Protein (SERCaMP) assay (AID 1508630); further: on the % scale 0 is the no-effect control and ±100 the full control effect
Procedure, shortened: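 The SH-SY5Y reporter protocol was run at 3 concentrations up to 38.3 uM (primary) or 11 concentrations (follow-up): 16 h compound, 100 nM thapsigargin for 4 h, then extracellular luciferase luminescence.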

[4] = target: Cytochrome P450 2D6 (Homo sapiens) (UniProt P10635); experiment: Cytochrome P450 family 2 subfamily D member 6 (CYP2D6) small molecule antagonists: luciferase biochemical (cell-free) qHTS assay (AID 1645840; active means well fitted curve in the direction sought with a large enough effect in the repeat runs; an effect the other way counts as inactive or inconclusive; further: nearly all actives have a fitted effect of over 55% in size; further: potency means the concentration at half of the fitted maximal effect; on activity change, negative = inhibition: series mostly up to about 57 µM; on the % scale 0 is the no-effect control and ±100 the full control effect)
Procedure, shortened: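 P450-Glo CYP2D6 system: proluciferin substrate converted by enzyme to luciferin, read by luminescence proportional to activity. Enzyme-substrate mix with compound 10 min at room temperature, then NADPH regeneration 1 h before detection reagent.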

[5] = target: Cytochrome P450 2C9 (Homo sapiens) (UniProt P11712); experiment: Cytochrome P450 family 2 subfamily C member 9 (CYP2C9) small molecule antagonists: luciferase biochemical (cell-free) qHTS assay (AID 1645842; active means well fitted curve in the direction sought with a large enough effect in the repeat runs; an effect the other way counts as inactive or inconclusive; further: nearly all actives have a fitted effect of over 55% in size; further: potency means the concentration at half of the fitted maximal effect; on activity change, negative = inhibition: series mostly up to about 57 µM; on the % scale 0 is the no-effect control and ±100 the full control effect)
Procedure, shortened: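 P450-Glo CYP2C9 system: proluciferin substrate with enzyme in mix containing 0.4% BSA, 10 min at room temperature, then NADPH regeneration solution added and incubated 1 h at 37C. Detection reagent stopped reaction; luminescence read after 20 min as RLU.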

[6] = target: N-terminal Xaa-Pro-Lys N-methyltransferase 1 (Homo sapiens) (UniProt Q9BV86); experiment: Confirmatory qHTS for Inhibitors of N-terminal methyltransferase 1 (NTMT1): MTaseGlo Assay (AID 1645874); further: potency means the concentration at half of the fitted maximal effect; nearly all actives have a fitted effect of over 65% in size
Procedure, shortened: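 SPKRIA peptide at 1 uM was methylated by 125 nM NTMT1 using 100 uM SAM over 30 min at room temperature, following a 15 min compound preincubation. Product SAH was detected luminescently.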

Chain of Cytochrome P450 2C9 (Homo sapiens) (P11712 whole entry, looked up): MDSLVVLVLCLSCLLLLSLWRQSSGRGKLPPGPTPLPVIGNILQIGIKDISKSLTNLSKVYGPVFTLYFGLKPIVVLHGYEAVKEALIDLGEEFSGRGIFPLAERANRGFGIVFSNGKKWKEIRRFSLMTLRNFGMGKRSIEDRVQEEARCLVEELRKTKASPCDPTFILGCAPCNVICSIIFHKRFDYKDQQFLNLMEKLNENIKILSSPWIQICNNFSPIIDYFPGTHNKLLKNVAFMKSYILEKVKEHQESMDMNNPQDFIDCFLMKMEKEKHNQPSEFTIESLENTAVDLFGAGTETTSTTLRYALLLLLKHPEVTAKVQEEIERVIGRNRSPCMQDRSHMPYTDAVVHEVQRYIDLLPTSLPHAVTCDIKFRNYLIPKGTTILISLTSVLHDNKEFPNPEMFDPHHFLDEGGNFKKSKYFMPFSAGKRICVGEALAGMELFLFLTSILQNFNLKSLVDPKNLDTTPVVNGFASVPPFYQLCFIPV
Chain of Cytochrome P450 2D6 (Homo sapiens) (P10635 whole entry, looked up): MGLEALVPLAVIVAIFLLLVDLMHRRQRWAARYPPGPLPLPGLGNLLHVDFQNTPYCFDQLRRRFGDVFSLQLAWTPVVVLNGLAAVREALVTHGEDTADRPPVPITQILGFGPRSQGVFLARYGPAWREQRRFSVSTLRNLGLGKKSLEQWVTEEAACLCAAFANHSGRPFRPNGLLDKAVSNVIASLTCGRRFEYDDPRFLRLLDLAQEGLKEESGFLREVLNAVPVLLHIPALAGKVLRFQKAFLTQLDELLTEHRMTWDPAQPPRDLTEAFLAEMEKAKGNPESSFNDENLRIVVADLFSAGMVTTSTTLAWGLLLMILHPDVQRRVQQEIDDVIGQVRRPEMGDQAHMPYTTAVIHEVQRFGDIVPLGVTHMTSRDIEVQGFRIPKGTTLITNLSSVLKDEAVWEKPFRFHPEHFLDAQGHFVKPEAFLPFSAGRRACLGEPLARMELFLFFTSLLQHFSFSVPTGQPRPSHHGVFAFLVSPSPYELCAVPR
Chain of Calcium and integrin-binding protein 1 (Homo sapiens) (Q99828 whole entry, looked up): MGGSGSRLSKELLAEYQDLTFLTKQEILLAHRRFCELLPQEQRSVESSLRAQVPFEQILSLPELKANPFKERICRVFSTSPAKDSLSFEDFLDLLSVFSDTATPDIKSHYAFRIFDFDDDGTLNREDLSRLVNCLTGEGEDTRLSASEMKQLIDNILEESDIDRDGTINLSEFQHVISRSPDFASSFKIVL
Chain of N-terminal Xaa-Pro-Lys N-methyltransferase 1 (Homo sapiens) (Q9BV86 whole entry, looked up): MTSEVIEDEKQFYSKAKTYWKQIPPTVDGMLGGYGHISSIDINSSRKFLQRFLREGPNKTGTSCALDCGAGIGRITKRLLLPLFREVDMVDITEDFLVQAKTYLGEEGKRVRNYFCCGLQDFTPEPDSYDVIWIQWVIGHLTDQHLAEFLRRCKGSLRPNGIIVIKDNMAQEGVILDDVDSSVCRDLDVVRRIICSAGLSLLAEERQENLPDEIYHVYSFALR

Row | SMILES | Potency [1] | outcome [2] | Potency [3] | Potency [4] | Potency [5] | Potency [6] | activity change, negative = inhibition [2] | activity change, negative = inhibition [3]
1 | OCCCNc1cc(-c2ccnc(Nc3cccc(Cl)c3)n2)ccn1 | 0.0415 µM (active) | inactive | inactive | 13.5 µM (active) | 10.7 µM (active) | 22.4 µM (active) | – | –
2 | C[C@@H](Oc1cc(-c2cnn(C3CCNCC3)c2)cnc1N)c1c(Cl)ccc(F)c1Cl | 14.7 µM (active) | inactive | inactive | 21.3 µM (active) and 13.5 µM (active) | 1.69 µM (active) | 39.8 µM (active) | – | –
3 | CNC(=O)c1ccc(-c2cnc3ncc(Cc4ccc5ncccc5c4)n3n2)cc1F | inactive | inactive | inactive | – | 2.13 µM (active) | – | – | –
4 | Cc1c(C)n(Cc2ccc(-c3ccccc3C(=O)O)cc2)c2ccc(C(=O)N[C@@H](C)c3ccc([N+](=O)[O-])cc3)cc12 | inactive | – | – | – | 15.1 µM (active) | – | – | –
5 | COc1ccc(CC2c3cc(OC)c(OC)cc3CC[N+]2(C)CCC(=O)OCCCCCOC(=O)CC[N+]2(C)CCc3cc(OC)c(OC)cc3C2Cc2ccc(OC)c(OC)c2)cc1OC (centres undefined) | inactive | – | – | – | inactive | – | -3.2% [at 6.45 µM] | 101% [at 7.35 µM]
6 | COc1cccc(-c2ccc(NC(=O)C3=C(C(=O)O)CCC3)c(F)c2)c1 | inactive | inactive | inactive | – | 21.3 µM (active) and 26.8 µM (active) | – | – | –
7 | CCOC(=O)C1=C(C)NC2=C(C(=O)CC(C)(C)C2)C1c1ccc(-c2ccccc2)cc1 (centres undefined) | 3.3 µM (active) | – | – | inactive | 2.68 µM (active) | – | – | –
